Test results reported in the supplement of paper PMC10849652.
About 7,900 targets were measured; listed, in parts, are those with a hit and a random draw of the rest. About 0.6% of all pairs of compound and target were hits. Unmarked numbers belong to inactive results.

Legend:
Assay in all cases: log2 fold change, soluble protein after heating vs DMSO (PISA); higher = thermal stabilisation; K562 cells, 10 uM, 30 min; active = over 0.2 and 3.5 SD of the protein, either way, in both replicates (recomputed)
[1] = compound: CC1=C(C=C(C=C1)NC(=O)C2=CC(=CC=C2)C(C)(C)C#N)NC3=CC4=C(C=C3)N=CN(C4=O)C
Outline: (§1)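 Thermal stability values are relative to control samples and come from duplicates. They are expressed as log2 fold changes. For measurement, K562 cells (2×10^6 cells/mL) received 10 μM compound for 30 min, and aliquots were heated for 3 min over 48°C-58°C, pooled, and extracted at 4°C in PBS with 0.5% NP-40. Soluble protein, the supernatant after 21,000xg for 90 min, was quantified by TMTpro 16plex LC-MS/MS with equalised channel sums.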

[2] = compound: CC1=C(C=C(C=C1)NC(=O)C2=CC(=CC=C2)N(C)C)NC(=O)C3=CC=C(C=C3)O
Outline: as §1

[3] = compound: CC1=CC=C(C=C1)SC2=C3C=C(SC3=CN=C2)C(=O)N
Outline: as §1

[4] = compound: CC1=NC(=CC=C1)C2=C(N=C(N2)C(C)(C)C)C3=CC4=NC=CN=C4C=C3
Outline: as §1

Nexturastat A = compound: CCCCN(Cc1ccc(C(=O)NO)cc1)C(=O)Nc1ccccc1 [Nexturastat A]
Outline: as §1

vemurafenib = compound: CCCS(=O)(=O)Nc1ccc(F)c(C(=O)c2c[nH]c3ncc(-c4ccc(Cl)cc4)cc23)c1F [vemurafenib]
Outline: as §1

[5] = compound: CCCS(=O)(=O)Nc1ccc(F)c(C(=O)c2c[nH]c3ncc(Cl)cc23)c1F
Outline: as §1

[6] = compound: CCCc1cc(C)[nH]c(=O)c1CNC(=O)c1cc(-c2ccnc(N3CCN(C)CC3)c2)cc2c1cnn2C(C)C
Outline: as §1

givinostat = compound: CCN(CC)Cc1ccc2cc(COC(=O)Nc3ccc(C(=O)NO)cc3)ccc2c1 [givinostat]
Outline: as §1

barasertib = compound: CCN(CCCOc1ccc2c(Nc3cc(CC(=O)Nc4cccc(F)c4)[nH]n3)ncnc2c1)CCOP(=O)(O)O [barasertib]
Outline: as §1

[7] = compound: CC[C@@H]1C(=O)N(C)c2cnc(Nc3ccc(C(=O)NC4CCN(C)CC4)cc3OC)nc2N1C1CCCC1
Outline: as §1

volasertib = compound: CC[C@@H]1C(=O)N(C)c2cnc(Nc3ccc(C(=O)N[C@H]4CC[C@H](N5CCN(CC6CC6)CC5)CC4)cc3OC)nc2N1C(C)C [volasertib]
Outline: as §1

[8] = compound: CC[C@H](C)N1C=C(C2=C(C=C(C=C21)C3=CN=C(C=C3)N4CCNCC4)C(=O)NCC5=C(C=C(NC5=O)C)C)C
Outline: as §1

epoxomicin = compound: CC[C@H](C)[C@@H](C(=O)N[C@@H]([C@@H](C)O)C(=O)N[C@@H](CC(C)C)C(=O)[C@]1(CO1)C)NC(=O)[C@H]([C@@H](C)CC)N(C)C(=O)C [epoxomicin]
Outline: as §1

[9] = compound: CCn1c(C(=O)N(C2CC2)C2CC2)cc2c3c(ncn3C)c(Nc3cc(C)n(C)n3)nc21
Outline: as §1

[10] = compound: CCn1cc(-c2ccnc3[nH]c(-c4cccc(CN(C)C)c4)cc23)c(-c2ccc(NC(=O)N(C)C)cc2)n1
Outline: as §1

[11] = compound: CN(C)CC(=O)Nc1ccc2[nH]c(=O)c3ccccc3c2c1
Outline: as §1

rosiglitazone = compound: CN(CCOC1=CC=C(C=C1)C[C@H]2C(=O)NC(=O)S2)C3=CC=CC=N3 (racemic) [rosiglitazone]
Outline: as §1

[12] = compound: CN1C2=C(C3=C1C(=O)N(N=C3)CC4=CC(=CC=C4)N)SC(=C2)S(=O)C
Outline: as §1

[13] = compound: CN1CCC(CNc2ccc3ncc(-c4cccc(OC(F)(F)F)c4)n3n2)CC1
Outline: as §1

Chain of UniProt Q93096 (Q93096 whole entry, looked up): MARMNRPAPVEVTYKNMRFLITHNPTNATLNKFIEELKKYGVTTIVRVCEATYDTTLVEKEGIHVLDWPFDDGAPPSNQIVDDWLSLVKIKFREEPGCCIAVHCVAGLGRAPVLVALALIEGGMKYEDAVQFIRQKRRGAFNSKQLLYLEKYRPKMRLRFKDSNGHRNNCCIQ
Chain of UniProt O00628 (O00628 whole entry, looked up): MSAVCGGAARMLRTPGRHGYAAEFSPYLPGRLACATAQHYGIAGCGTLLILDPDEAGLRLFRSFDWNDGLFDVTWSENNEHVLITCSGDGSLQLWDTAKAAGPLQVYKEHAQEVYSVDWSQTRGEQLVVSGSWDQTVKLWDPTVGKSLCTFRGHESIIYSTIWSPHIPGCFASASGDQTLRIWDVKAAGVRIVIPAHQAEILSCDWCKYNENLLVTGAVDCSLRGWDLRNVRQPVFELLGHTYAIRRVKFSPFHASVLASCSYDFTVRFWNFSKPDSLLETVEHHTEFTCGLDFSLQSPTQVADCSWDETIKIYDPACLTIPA
Chain of UniProt P28340 (P28340 whole entry, looked up): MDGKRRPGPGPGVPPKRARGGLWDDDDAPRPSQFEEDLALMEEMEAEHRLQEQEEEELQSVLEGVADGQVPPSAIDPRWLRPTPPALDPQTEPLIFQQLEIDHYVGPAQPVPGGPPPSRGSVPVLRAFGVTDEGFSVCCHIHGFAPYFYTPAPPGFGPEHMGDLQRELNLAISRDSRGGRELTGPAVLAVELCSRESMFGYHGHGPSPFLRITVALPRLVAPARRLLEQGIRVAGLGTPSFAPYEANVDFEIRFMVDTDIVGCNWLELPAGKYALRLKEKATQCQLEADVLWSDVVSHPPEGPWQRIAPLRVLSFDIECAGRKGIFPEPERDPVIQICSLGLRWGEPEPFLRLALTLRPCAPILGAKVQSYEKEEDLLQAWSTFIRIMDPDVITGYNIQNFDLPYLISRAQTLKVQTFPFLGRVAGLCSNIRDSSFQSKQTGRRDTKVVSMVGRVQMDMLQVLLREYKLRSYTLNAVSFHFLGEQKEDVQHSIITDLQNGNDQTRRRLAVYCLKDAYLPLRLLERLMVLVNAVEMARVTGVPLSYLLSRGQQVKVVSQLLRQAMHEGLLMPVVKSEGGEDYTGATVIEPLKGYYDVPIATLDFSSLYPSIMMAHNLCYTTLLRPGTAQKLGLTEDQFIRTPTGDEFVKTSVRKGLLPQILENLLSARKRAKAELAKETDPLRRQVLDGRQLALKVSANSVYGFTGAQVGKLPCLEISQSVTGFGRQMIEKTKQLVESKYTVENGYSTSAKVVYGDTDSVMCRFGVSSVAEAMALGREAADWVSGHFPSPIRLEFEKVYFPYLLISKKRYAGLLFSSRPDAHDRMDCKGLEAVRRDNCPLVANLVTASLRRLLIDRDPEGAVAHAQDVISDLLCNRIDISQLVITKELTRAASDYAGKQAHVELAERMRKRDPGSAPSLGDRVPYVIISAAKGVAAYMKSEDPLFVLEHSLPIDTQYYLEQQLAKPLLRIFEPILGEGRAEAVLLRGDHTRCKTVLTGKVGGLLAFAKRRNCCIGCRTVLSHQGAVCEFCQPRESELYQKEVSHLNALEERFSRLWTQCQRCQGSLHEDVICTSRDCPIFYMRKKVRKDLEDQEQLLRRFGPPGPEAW
Chain of UniProt Q15004 (Q15004 whole entry, looked up): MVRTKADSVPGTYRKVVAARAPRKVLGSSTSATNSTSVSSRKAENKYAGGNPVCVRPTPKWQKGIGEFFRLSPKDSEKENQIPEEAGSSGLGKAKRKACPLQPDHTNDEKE
Chain of UniProt P31321 (P31321 whole entry, looked up): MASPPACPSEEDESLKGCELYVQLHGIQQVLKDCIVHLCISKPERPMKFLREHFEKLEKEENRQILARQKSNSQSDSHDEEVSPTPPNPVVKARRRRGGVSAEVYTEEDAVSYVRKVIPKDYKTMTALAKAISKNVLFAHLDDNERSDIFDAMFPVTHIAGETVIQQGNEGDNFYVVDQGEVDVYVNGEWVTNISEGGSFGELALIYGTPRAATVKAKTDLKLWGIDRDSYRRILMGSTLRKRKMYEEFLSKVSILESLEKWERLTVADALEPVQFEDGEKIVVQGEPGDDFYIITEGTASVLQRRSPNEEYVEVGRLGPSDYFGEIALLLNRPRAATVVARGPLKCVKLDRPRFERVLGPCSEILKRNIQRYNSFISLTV
Chain of UniProt Q00577 (Q00577 whole entry, looked up): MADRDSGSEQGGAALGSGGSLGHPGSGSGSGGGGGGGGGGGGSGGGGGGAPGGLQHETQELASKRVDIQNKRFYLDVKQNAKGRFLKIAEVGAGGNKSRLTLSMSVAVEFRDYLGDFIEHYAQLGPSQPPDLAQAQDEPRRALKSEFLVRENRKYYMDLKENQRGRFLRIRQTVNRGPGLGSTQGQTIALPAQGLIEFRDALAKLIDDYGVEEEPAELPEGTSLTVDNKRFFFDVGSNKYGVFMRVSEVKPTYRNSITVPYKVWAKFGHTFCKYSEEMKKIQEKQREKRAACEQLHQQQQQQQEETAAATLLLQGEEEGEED
Chain of UniProt Q9BTU6 (Q9BTU6 whole entry, looked up): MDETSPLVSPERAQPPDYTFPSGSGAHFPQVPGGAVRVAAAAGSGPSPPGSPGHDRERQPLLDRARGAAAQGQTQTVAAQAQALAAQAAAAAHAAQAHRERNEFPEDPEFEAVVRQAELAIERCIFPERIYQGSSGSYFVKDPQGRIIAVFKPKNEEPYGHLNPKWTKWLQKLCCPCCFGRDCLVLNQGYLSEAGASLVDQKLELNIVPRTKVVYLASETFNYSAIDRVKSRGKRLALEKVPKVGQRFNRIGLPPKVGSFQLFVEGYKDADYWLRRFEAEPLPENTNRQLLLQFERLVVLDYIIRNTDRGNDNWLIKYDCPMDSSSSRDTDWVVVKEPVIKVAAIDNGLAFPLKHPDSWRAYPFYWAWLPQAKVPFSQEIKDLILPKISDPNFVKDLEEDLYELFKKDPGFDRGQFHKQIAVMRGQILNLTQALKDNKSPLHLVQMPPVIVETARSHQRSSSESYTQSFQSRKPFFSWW
Chain of UniProt Q9UHX1 (Q9UHX1 whole entry, looked up): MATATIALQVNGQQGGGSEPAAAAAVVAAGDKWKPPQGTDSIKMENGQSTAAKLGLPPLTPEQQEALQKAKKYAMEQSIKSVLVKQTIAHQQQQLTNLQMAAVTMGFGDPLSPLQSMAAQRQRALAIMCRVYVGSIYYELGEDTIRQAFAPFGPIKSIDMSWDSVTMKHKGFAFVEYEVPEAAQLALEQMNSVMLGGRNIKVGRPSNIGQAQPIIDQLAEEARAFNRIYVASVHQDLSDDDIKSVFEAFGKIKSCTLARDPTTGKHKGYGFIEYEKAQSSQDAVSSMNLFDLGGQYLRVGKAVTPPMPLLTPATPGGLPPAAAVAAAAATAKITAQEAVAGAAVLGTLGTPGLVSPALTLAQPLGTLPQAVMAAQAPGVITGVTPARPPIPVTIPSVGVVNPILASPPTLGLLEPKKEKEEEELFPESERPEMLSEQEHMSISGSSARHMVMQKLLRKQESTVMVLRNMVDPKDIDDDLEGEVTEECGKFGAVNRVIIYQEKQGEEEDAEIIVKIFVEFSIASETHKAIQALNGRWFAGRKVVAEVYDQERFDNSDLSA
Chain of UniProt P06737 (P06737 whole entry, looked up): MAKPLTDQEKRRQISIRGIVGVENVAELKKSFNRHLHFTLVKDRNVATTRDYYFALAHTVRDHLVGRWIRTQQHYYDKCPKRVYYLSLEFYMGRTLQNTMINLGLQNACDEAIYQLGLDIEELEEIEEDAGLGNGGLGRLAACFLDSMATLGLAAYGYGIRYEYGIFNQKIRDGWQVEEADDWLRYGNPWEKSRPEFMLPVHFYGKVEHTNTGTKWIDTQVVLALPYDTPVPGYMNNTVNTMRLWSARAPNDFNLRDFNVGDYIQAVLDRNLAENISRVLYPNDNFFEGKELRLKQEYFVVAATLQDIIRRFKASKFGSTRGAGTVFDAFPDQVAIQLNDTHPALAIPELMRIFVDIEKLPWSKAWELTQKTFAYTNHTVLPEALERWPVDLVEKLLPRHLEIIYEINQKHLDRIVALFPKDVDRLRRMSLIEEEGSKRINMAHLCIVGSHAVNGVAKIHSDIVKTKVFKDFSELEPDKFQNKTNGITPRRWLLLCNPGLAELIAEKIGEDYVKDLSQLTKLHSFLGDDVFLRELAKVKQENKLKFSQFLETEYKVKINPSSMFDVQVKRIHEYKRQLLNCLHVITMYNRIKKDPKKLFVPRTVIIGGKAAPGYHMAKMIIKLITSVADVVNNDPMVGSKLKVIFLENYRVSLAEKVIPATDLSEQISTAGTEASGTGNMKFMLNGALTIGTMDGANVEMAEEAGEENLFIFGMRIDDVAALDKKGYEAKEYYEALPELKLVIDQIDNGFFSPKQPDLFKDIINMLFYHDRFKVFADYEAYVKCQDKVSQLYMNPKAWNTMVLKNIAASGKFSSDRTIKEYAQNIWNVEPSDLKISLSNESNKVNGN
Chain of UniProt P13861 (P13861 whole entry, looked up): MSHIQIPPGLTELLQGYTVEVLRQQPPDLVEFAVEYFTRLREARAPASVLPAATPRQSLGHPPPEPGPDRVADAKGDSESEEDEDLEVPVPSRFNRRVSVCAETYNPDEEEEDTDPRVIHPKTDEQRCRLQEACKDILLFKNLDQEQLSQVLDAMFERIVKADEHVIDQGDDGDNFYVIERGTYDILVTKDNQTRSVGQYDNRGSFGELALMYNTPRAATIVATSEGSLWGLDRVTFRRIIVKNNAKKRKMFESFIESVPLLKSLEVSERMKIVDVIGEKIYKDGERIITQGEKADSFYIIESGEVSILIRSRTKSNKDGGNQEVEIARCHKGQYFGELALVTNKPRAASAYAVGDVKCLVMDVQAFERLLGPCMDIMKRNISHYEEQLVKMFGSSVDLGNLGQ

Target | log2 fold change [1] | log2 fold change [2] | log2 fold change [3] | log2 fold change [4] | log2 fold change (Nexturastat A) | log2 fold change (vemurafenib) | log2 fold change [5] | log2 fold change [6] | log2 fold change (givinostat) | log2 fold change (barasertib) | log2 fold change [7] | log2 fold change (volasertib) | log2 fold change [8] | log2 fold change (epoxomicin) | log2 fold change [9] | log2 fold change [10] | log2 fold change [11] | log2 fold change (rosiglitazone) | log2 fold change [12] | log2 fold change [13]
PTP4A1 (UniProt Q93096) | -0.007 | -0.005 | 0.023 | 0.023 | 0.002 | 0 | 0.062 | -0.024 | -0.003 | 0.035 | 0.025 | 0.019 | 0.036 | 0.065 | 0.029 | -0.055 | -0.044 | -0.011 | -0.043 | 0.022
POLR2K (UniProt P53803) | -0.036 | 0.065 | 0.056 | 0.024 | -0.162 | -0.001 | -0.024 | 0.075 | -0.137 | 0.023 | -0.259 | -0.002 | -0.05 | -0.032 | 0.144 | -0.049 | 0.05 | -0.059 | -0.02 | 0.05
POLD1 (UniProt P28340) | -0.083 | -0.028 | 0.018 | 0.022 | 0.02 | 0.033 | 0.071 | 0.006 | 0.021 | 0.005 | -0.061 | -0.239 (active) | 0.053 | 0.123 | 0 | -0.005 | 0.027 | -0.029 | -0.03 | -0.171
PKN1 isoform 2 (UniProt Q16512) | 0.01 | 0.002 | 0.019 | 0.014 | 0.053 | 0.023 | 0.03 | 0.022 | 0.059 | 0.03 | 0.005 | -0.105 | 0.084 | 0.014 | -0.185 | -0.038 | 0.009 | 0.06 | -0.021 | -0.772 (active)
PRKAR2A (UniProt P13861) | 0.141 | 0.001 | 0.011 | -0.033 | 0.008 | -0.021 | -0.021 | 0.019 | 0.024 | -0.001 | 0.03 | -0.024 | 0.046 | -0.031 | -0.007 | -0.033 | 0.047 | 0.011 | 0.077 | 0.023
PUF60 (UniProt Q9UHX1) | 0.046 | -0.018 | 0.043 | 0.022 | -0.003 | 0.034 | 0.14 | 0.009 | 0.022 | 0.025 | -0.078 | -0.304 (active) | 0.033 | 0.028 | -0.045 | -0.032 | 0.007 | 0.022 | -0.031 | 0.051
PI4K2A (UniProt Q9BTU6) | -0.037 | -0.02 | 0.004 | 0.023 | -0.005 | 0.023 | 0.015 | -0.036 | -0.008 | -0.011 | -0.075 | -0.081 | 0.009 | 0.027 | 0.037 | -0.023 | -0.014 | 0.055 | 0.009 | -0.146
PRMT7 (UniProt Q9NVM4) | 0.056 | -0.197 | 0.065 | -0.055 | -0.003 | -0.03 | 0.145 | -0.014 | 0.042 | 0.023 | -0.074 | -0.461 (active) | 0.04 | -0.036 | -0.042 | -0.077 | 0.032 | 0.082 | 0.022 | -0.176
PCYT1A (UniProt P49585) | -0.049 | -0.038 | -0.045 | 0.035 | -0.034 | 0.052 | 0.043 | -0.092 | -0.024 | 0.044 | -0.219 | -0.332 (active) | 0.042 | 0.028 | -0.029 | -0.019 | 0.017 | 0.008 | -0.022 | -0.111
PYGL (UniProt P06737) | -0.105 | 0.011 | 0.011 | 0.006 | -0.018 | -0.009 | 0.003 | -0.015 | 0.012 | -0.01 | -0.091 | -0.262 (active) | 0.008 | -0.02 | -0.081 | 0.016 | -0.001 | 0.018 | -0.006 | 0.029
PDE12 (UniProt Q6L8Q7) | 0.049 | 0.006 | 0.024 | 0.026 | -0.064 | -0.006 | 0.03 | -0.01 | -0.027 | 0.014 | -0.035 | -0.056 | -0.008 | 0.04 | 0.003 | -0.038 | 0.026 | 0.028 | -0.078 | -0.014
PEX7 (UniProt O00628) | 0.061 | -0.011 | 0.025 | -0.066 | -0.041 | -0.049 | 0.007 | -0.035 | -0.107 | -0.089 | 0.038 | 0.005 | -0.027 | 0.075 | -0.044 | -0.01 | 0.091 | -0.045 | -0.067 | 0.023
PURA (UniProt Q00577) | 0.032 | 0.032 | -0.101 | -0.121 | 0.112 | -0.111 | -0.143 | 0.144 | -0.008 | -0.091 | 0.355 | 0.418 | -0.087 | -0.197 | 0.036 | 0.26 | -0.095 | -0.18 | 0.327 | 0.441
PCLAF (UniProt Q15004) | -0.119 | 0.031 | -0.014 | -0.009 | -0.002 | -0.097 | -0.083 | 0.115 | -0.061 | -0.007 | 0.085 | 0.124 | -0.046 | 0.185 | 0.012 | 0.035 | -0.087 | -0.014 | 0.001 | 0.015
PJA2 (UniProt O43164) | -0.059 | 0.019 | -0.008 | -0.019 | 0.188 | -0.024 | -0.062 | -0.024 | 0.017 | -0.004 | -0.007 | 0.001 | 0.014 | 0.202 | 0.055 | 0.066 | -0.051 | 0.004 | -0.001 | -0.156
PRKAR1B (UniProt P31321) | 0.102 | -0.019 | 0.004 | -0.057 | 0.015 | 0.04 | -0.038 | 0.133 | -0.036 | -0.12 | 0.024 | -0.054 | -0.067 | -0.063 | 0.119 | 0.12 | -0.001 | 0.042 | 0.127 | 0.43 (active)
